PubChem BioAssay AID492956 (The Scripps Research Institute Molecular Screening Center, 2010)
The whole screen tested about 340,000 compounds, of which about 3,300 (0.97%) were called active. The list comes from a sample in which actives are over-represented; it also holds similar structures and randomly drawn compounds. Unmarked numbers belong to inactive results.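 How the source made its calls: active means inhibition above the mean over all tested compounds plus 3 SD (cut at about 30% in these data); inactive means the rest.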

What follows are molecules tested against Platelet-activating factor acetylhydrolase 2, cytoplasmic (Homo sapiens) (UniProt Q99487) (assay: PAFAH2 enzyme inhibitors, primary screen, biochemical, fluorescence polarization, human (AID 492956;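 further: inhibitors block probe labeling of enzyme so polarization drops; 0% = enzyme with DMSO and 100% = wells lacking PAFAH2 protein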)). Conditions: recombinant PAFAH2, FP-rhodamine activity probe, at 3.39 µM, stronger effect = higher value.
`Cc1[nH]c(C)c(S(=O)(=O)N2CCN(c3cccc(C(F)(F)F)c3)CC2)c1C(=O)N1CCCCC1` gave an inhibition of 8.89%. `C/C=C/C(=O)OCc1csc(CC(=O)Nc2ccccc2C)n1` showed an inhibition of 2.3%. Molecule `COc1ccc(NC(=O)CCCC(=O)c2ccccc2)cc1` has an inhibition of -4.3%. `Nc1nnnn1/N=C/c1cc([N+](=O)[O-])ccc1O` was tested, and the inhibition was -12.5%. Work on `O=C(/C=C/c1ccccc1[N+](=O)[O-])OCC(=O)N1CCCC1` yielded an inhibition of 7.52%. With `O=C(CSc1nnc(COc2ccc(Cl)cc2)n1Cc1ccco1)N1CCNC1=O` the inhibition was 6.03%. In the case of `O=C(COC(=O)c1ccc(Cl)nc1)NCc1ccc2c(c1)OCO2`, the inhibition is reported as 5.61%. With `C(#CCN1CCOCC1)CCCN1CCOCC1` the inhibition was 6.41%. `Cc1c(Br)cc(C(=O)N2CCCCCC2)c(C)c1C` was tested, and the inhibition was 1.14%. With `CC(C)C1N=C2c3ccccc3N=C(SCC(=O)c3ccc(O)c(O)c3)N2C1=O` (stereo not given) the inhibition was 43.8% (active). `Cc1ccc(/C=N/NC(=O)Cn2ccc(C(F)(F)F)n2)o1` showed an inhibition of -1.08%. With `CC(=O)c1c(C)[nH]c(C(=O)OCC(=O)Nc2cc(S(=O)(=O)N3CCCCC3)ccc2C)c1C` the inhibition was 7.66%. `Cc1cc(N)n(-c2ccc(S(=O)(=O)N3CCCC3)cc2[N+](=O)[O-])n1` was tested, and the inhibition was 3.65%. `Cc1ccc2c(c1)N(C(=O)CCC(=O)N1CCc3ccccc3C1)CCO2` gave an inhibition of 1.77%. With `CCCCNC(=O)OC(C)CNC(=O)OC` (stereo not given) the inhibition was -6.1%. `Cc1ccc(S/C(=N\S(=O)(=O)c2ccc(Cl)cc2)c2ccccc2)cc1` showed an inhibition of 5.84%. With `O=C1c2ccccc2NC(c2ccc(-c3cccc(Cl)c3)o2)N1O` (stereo not given) the inhibition was -3.11%. `CCOc1ccc(C(=O)Nc2cccc(SC)c2)cc1` was tested, and the inhibition was -11.9%. In the case of `CC(C)(C)OC(=O)C[C@@H]1C/C=C\C[C@H](CC(=O)N[C@@H](CO)Cc2ccccc2)C(=O)N[C@H](Cc2ccccc2)COC1=O`, the inhibition is reported as -5.38%. `Cc1cccc(NC(=O)/C=C/c2ccc3c(c2)OCO3)n1` was tested, and the inhibition was 0.78%. Work on `O=C(NC1CCCCC1)n1c(=O)oc2cc(S(=O)(=O)N3CCCCC3)ccc21` yielded an inhibition of -3.36%. `Clc1ccc(CSc2nnc3c(n2)[nH]c2ccccc23)cc1` was tested, and the inhibition was -12.8%. Molecule `Cc1ccc2nc(COc3ccc(N(C)S(=O)(=O)c4ccccc4)cc3)cc(=O)n2c1` has an inhibition of 8.78%. For `Nc1c(C(=O)OCC(=O)Nc2ccc(OC(F)F)cc2)[nH]c(=O)[nH]c1=O`, the inhibition was 5.59%. Work on `COC(=O)C1=C(C)NC(=S)NC1c1ccc(OCC(=O)N2CC(C)OC(C)C2)c(OC)c1` (stereo not given) yielded an inhibition of -0.58%. `CCN(CC)CCCC(C)n1c2nc(=O)[nH]c(=O)c-2nc2cc(Cl)ccc21` (stereo not given) was tested, and the inhibition was 38.8% (active). In the case of `O=C(COc1ccccc1)Nc1ccc(F)cc1`, the inhibition is reported as -4.21%. In the case of `C=CCn1cnc2scc(-c3ccccc3)c2c1=O`, the inhibition is reported as -1.85%. Work on `COC(=O)C1=C(C(=O)OC)C(c2cc([N+](=O)[O-])ccc2O)c2sc(=O)[nH]c2S1` (stereo not given) yielded an inhibition of 11.7%. Molecule `CCCC(=O)N1CCC(CCC(=O)NC2CC2)CC1` has an inhibition of 2.54%. With `COC(=O)c1ccc(S(=O)(=O)N2CCc3ccccc3C2)cc1` the inhibition was -2.2%. In the case of `O=C1C(Cl)=C(Oc2ccccc2)C(=O)c2ccccc21`, the inhibition is reported as 43.1% (active). For `COc1ccccc1/C=C/C(=O)OCC(=O)NC1CCCCCC1`, the inhibition was 93.2% (active). `COCC1CCN(C(=O)c2ccc3oc(Cc4ccccc4)nc3c2)C1` (stereo not given) was tested, and the inhibition was 58.9% (active). In the case of `CCN(CC)c1ccc(NC(=O)CN2C(=O)NC3(CCc4ccccc43)C2=O)cc1` (stereo not given), the inhibition is reported as -0.31%. `CC(=O)Cn1cnc2c(cnn2-c2ccccc2)c1=O` showed an inhibition of -0.98%. `CCOC(=O)C1C(=O)C=C(c2ccc(OC)cc2)CC1c1ccco1` (stereo not given) showed an inhibition of 6.12%. `NS(=O)(=O)c1cccc(NC(=O)COC(=O)/C=C/c2ccco2)c1` was tested, and the inhibition was 26.1%. `CC(C)Cc1nnc(NC(=O)CCC(=O)Nc2ccc3cn[nH]c3c2)s1` was tested, and the inhibition was 1.65%. In the case of `CC(=O)NC(CC(=O)Nc1nccs1)c1ccccc1` (stereo not given), the inhibition is reported as 0.3%. For `CCCc1cc(=O)[nH]c(SCc2ccc(C#N)cc2)n1`, the inhibition was -7.81%. In the case of `O=C(Nc1ccc(-c2cscn2)cc1)C1CCCN(Cc2ccc(CO)o2)C1` (stereo not given), the inhibition is reported as -10.4%. Molecule `CCCN(CC(=O)Nc1ccccc1C)C(=O)c1ccc2[nH]c3c(c2c1)CC(C)CC3` (stereo not given) has an inhibition of 8.67%. For `COCCNC(=O)Nc1ccc2nc(-c3ccco3)c(-c3ccco3)nc2c1`, the inhibition was 35.8% (active). Work on `Clc1c(OCCCn2ccnc2)ccc2ccccc12` yielded an inhibition of 0.49%. In the case of `O=c1c2c(nc3cc(-c4cccc(Cl)c4)[nH]n13)CCCC2`, the inhibition is reported as 2.97%. Work on `CCCCn1c(N)c(N(Cc2ccccc2OC)C(=O)COc2cc(C)ccc2Cl)c(=O)[nH]c1=O` yielded an inhibition of -1.09%. `C=CCOCCN(C)C1=NS(=O)(=O)c2ccccc21` was tested, and the inhibition was -9.33%. In the case of `CCC(C)C(NC(=O)C1CCC(=O)N1C(=O)OCc1ccccc1)C(=O)NC(C(=O)N1CCCC1C(N)=O)C(C)CC` (stereo not given), the inhibition is reported as 45% (active). `CC(Nc1ccc([N+](=O)[O-])cc1[N+](=O)[O-])c1ccccc1` (stereo not given) showed an inhibition of 4.73%. In the case of `COc1ccc(CNC(=O)[C@@H]2CC=C[C@@H]3CCN(C4CC4)C(=O)[C@@H]32)cc1`, the inhibition is reported as -6.96%. In the case of `O=[N+]([O-])c1cc(Cl)cc(/C=N/NC(=S)Nc2cc(S(=O)(=O)N3CCOCC3)ccc2Cl)c1O`, the inhibition is reported as 85.2% (active). In the case of `Nc1ccc(C(=O)OCC(=O)NC2CCCc3ccccc32)cc1[N+](=O)[O-]` (stereo not given), the inhibition is reported as 56.6% (active). `O=C(O)Cc1csc(NC(=O)CSc2nnnn2-c2ccc(O)cc2)n1` gave an inhibition of 1.29%. For `O=C(COC(=O)c1ccc(Br)o1)NC12CC3CC(CC(C3)C1)C2`, the inhibition was 26.2%. `CC(=O)Nc1ccc(NS(=O)(=O)c2cc(C)sc2C)cc1` showed an inhibition of 5.36%. Molecule `Cc1ccccc1Nc1nc(N)nc(CSc2ccccc2)n1` has an inhibition of 3.88%. `CCCN(CCC)C(=O)C1c2ccccc2Oc2ccccc21` was tested, and the inhibition was 32.9% (active). `Cc1c2cn[nH]c(=O)c2c(C)n1Cc1ccc(F)cc1` was tested, and the inhibition was -4.15%. `O=C(COC(=O)C1CCCCC1)Nc1ccc([N+](=O)[O-])cc1` was tested, and the inhibition was 59.7% (active). `O=CN1CCN(C(=O)c2ccc(Br)o2)CC1` gave an inhibition of 0.55%. Molecule `CCOCc1nnc(NC(=O)CCC2CCCCC2)s1` has an inhibition of 3.07%. With `COc1ccc(CNC(=O)COC(=O)c2sccc2C)cc1OC` the inhibition was 5.02%. For `O=C(OCc1cn(-c2ccc(Cl)c(Cl)c2)nn1)c1ccccc1Cl`, the inhibition was 44.2% (active). `COc1ccc(S(=O)(=O)N2CN(CCc3ccc(OC)c(OC)c3)c3nc4ccccc4nc32)cc1` gave an inhibition of 8.38%. For `CS(=O)(=O)Nc1ccccc1C(=O)OCC(=O)NC1CC1`, the inhibition was 9.45%. `O=C(NNC(=O)c1cc(S(=O)(=O)N2CCCCC2)ccc1Cl)c1ccccc1O` gave an inhibition of 8.97%. `Cc1csc(NC(=O)CSc2ccc(-c3ccc(F)cc3)nn2)n1` gave an inhibition of 1.11%. In the case of `CCn1c(SCC(=O)N/N=C/c2ccncc2)nc2ccccc21`, the inhibition is reported as 14.4%. `O=C(CSc1ccccc1)Nc1cccc(S(=O)(=O)N2CCOCC2)c1` showed an inhibition of -0.86%. For `CCOC(=O)CSc1nnc(NC(=O)c2cccc(S(=O)(=O)N3CCCC3)c2)s1`, the inhibition was 1.53%. For `O=C(COC(=O)C1CC2C=CC1C2)Nc1ccccc1` (stereo not given), the inhibition was 77.7% (active). In the case of `CN1C(=O)/C(=C/C=C2\SCCN2C)OC1=S`, the inhibition is reported as -4.81%. For `O=C(NNC(=O)c1ccccc1O)c1ccccc1O`, the inhibition was 39% (active). Molecule `CCOc1ncccc1C(=O)OCC(=O)NC1CC1` has an inhibition of 15.7%. `Cc1ccc(C(=O)OCC(=O)Nc2ccc(Cl)cn2)cc1S(=O)(=O)N1CCOCC1` was tested, and the inhibition was 55.8% (active). `O=C1NCC(Nc2ccccc2)C(=O)N1` (stereo not given) was tested, and the inhibition was 7.66%. With `COc1ccc(OC)c(-c2csc(-c3cccs3)n2)c1` the inhibition was 5.06%. With `Cc1noc(C)c1C(=O)NC(C)c1ccc2c(c1)OCO2` (stereo not given) the inhibition was -1.75%. In the case of `COc1cc(OC)cc(C(=O)NC(=S)N2CCN(c3ccc(C(F)(F)F)cc3[N+](=O)[O-])CC2)c1`, the inhibition is reported as 7.31%. `Cc1ccc(S(=O)(=O)N2CCN(CC(=O)N/N=C/c3cc([N+](=O)[O-])ccc3Cl)CC2)cc1` showed an inhibition of -3.59%. In the case of `O=C(COC(=O)c1c(Cl)cccc1Cl)Nc1cccc(S(=O)(=O)NC2=NCCCCC2)c1`, the inhibition is reported as 8.12%. Molecule `O=C1C(=O)N(CCCO)C(c2ccccc2)/C1=C(\O)c1ccc(Br)cc1` (stereo not given) has an inhibition of 2.68%. With `C=C1c2c(Cl)ccc(O)c2C(O)=C2C(=O)[C@]3(O)C(O)=C(C(N)=O)C(=O)[C@@H](N(C)C)[C@@H]3[C@@H](O)C12` (stereo not given in full) the inhibition was 42% (active). `Cc1ccc(OCC(=O)Nc2cccc3c2CCCC3)cc1C` was tested, and the inhibition was -17.9%. For `COc1ccc(NC(=O)CC(NC(C)c2ccccc2)C(=O)O)cc1` (stereo not given), the inhibition was 35.8% (active). Molecule `CCOc1ccc2nc(/N=C/c3nc(-c4ccccc4)oc3O)sc2c1` has an inhibition of 2.86%. `CCOC(=O)C1=C(C)c2ccccc2OC1(C)C(=O)OCC` (stereo not given) showed an inhibition of 0.57%. For `CC(C)Nc1nnc(SC(C)C(=O)N(C)C2CCCCC2)s1` (stereo not given), the inhibition was 9.89%. `COCC1CCCN(C(=O)c2ccc3oc(C(C)C)nc3c2)C1` (stereo not given) gave an inhibition of 2.06%. `CC(=O)N(C1=C(Cl)C(=O)c2ccccc2C1=O)c1ccc(C(=O)O)cc1` was tested, and the inhibition was 10.5%. In the case of `COc1ccccc1Nc1nc(N)nc(CSC(=S)N2CCOCC2)n1`, the inhibition is reported as 30.8% (active). `C=CCN(CC=C)C(=O)COC(=O)c1n[nH]c2ccccc12` was tested, and the inhibition was 3.36%. With `CC1CC1C(=O)OCC(=O)Nc1cccc(F)c1` (stereo not given) the inhibition was 78.9% (active). For `O=C(COC(=O)c1ccc(F)cc1)Nc1ccc2c(c1)OCO2`, the inhibition was 81% (active).
